Results published in PubChem BioAssay (NCI).
The panel holds about 83,000 compounds, 20% with a hit somewhere; the sample as a whole holds those more often.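 For each line, cells grew in 96-well plates with the test compound present at a single concentration for 48 hours.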 Values without a mark were called inactive. Active and inactive are the calls of the source. How the source made its calls: active means growth percent below 10; inactive means the rest.

What follows are molecules tested on HL-60(TB) leukemia (assay: NCI-60 one-dose screen, 48 h (100 = growth as untreated, 0 = no growth, -100 = all killed)). Conditions: 10 µM unless noted.

Structure (SMILES) | growth
CSc1nc2[nH]ncc2c(=O)[nH]1 | 114%
CN(C)C1CCN(C(=O)c2ccc(NC(=O)Nc3ccc(-c4nc(N5CCOCC5)c5cccn5n4)cc3)cc2)CC1 | 4.58% (active)
Nc1ccccc1C#C/C=C\C#Cc1cccc(O)c1 | 12.6%
C=CCN1C(=O)[C@]2(SC1=S)[C@H](c1cccc(Cl)c1)CN(C)[C@]21C(=O)NC2C=CC(Cl)=C[C@H]21 (stereo partly specified) | -39.8% (active)
Oc1ccc(Cl)cc1-c1cc(-c2ccc(Cl)cc2)n[nH]1 | 60.4%
Cc1ccc(C(=O)Nc2ccc(CN3CCN(C)CC3)c(C(F)(F)F)c2)cc1C#Cc1cnc(N)cc1C#N | -53.5% (active)
c1ccc(CP(Cc2ccccc2)c2ccccc2)cc1 | 84.2%
NC(=NCCCOc1ccc(Cl)cc1)Nc1ccc(Cl)cc1 | 95.3%
O=C(N/N=C/c1cccc(O)c1O)c1ccccc1 | 19.1%
O=c1[nH]n(-c2ccccc2)c(=O)cc1Cl | 103%
CCN(CC)c1cc(N)c(Cc2c(N)cc(N(CC)CC)cc2Cl)c(Cl)c1 | -8.28% (active)
CCCC(=O)Oc1ccc2ccccc2c1 | 98.5%
Cc1c(C(N)=O)sc2ncn(Cc3ccccc3)c(=O)c12 | 118%
COc1ccc(Oc2ccc(/C=C/C(=O)c3cc4ccccc4oc3=O)cc2)cc1 | 31.1%
COc1ccc(Cn2cc3c(c2-c2ccccc2)CCc2cnoc2-3)cc1 | 4.48% (active)
C/C(Cc1ccc(Cl)cc1)=C(\c1ccc(OCCN2CCCCCC2)cc1)c1ccc(OC(=O)Cc2ccccc2)cc1 | 15.8%
